According to publication PMC4336329 (PLoS ONE, 2015):
Among all 310,000 compounds or so, about 14,000 (4.5%) showed an effect of 50% or more. The effect is printed as a negative number. The sample holds strong results, similar compounds and a random draw of the others, so the mix is not that of the screen.

Target: human ether-à-go-go-related gene (hERG) potassium channel (human, UniProt Q12809)
Test: primary screen, population patch clamp on CHO cells stably expressing hERG; higher = less effect of the substance
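Further: peak tail current of the secondary pulse compared with the same well before compound.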

Sequence of human ether-à-go-go-related gene (hERG) potassium channel (Q12809 whole entry, looked up): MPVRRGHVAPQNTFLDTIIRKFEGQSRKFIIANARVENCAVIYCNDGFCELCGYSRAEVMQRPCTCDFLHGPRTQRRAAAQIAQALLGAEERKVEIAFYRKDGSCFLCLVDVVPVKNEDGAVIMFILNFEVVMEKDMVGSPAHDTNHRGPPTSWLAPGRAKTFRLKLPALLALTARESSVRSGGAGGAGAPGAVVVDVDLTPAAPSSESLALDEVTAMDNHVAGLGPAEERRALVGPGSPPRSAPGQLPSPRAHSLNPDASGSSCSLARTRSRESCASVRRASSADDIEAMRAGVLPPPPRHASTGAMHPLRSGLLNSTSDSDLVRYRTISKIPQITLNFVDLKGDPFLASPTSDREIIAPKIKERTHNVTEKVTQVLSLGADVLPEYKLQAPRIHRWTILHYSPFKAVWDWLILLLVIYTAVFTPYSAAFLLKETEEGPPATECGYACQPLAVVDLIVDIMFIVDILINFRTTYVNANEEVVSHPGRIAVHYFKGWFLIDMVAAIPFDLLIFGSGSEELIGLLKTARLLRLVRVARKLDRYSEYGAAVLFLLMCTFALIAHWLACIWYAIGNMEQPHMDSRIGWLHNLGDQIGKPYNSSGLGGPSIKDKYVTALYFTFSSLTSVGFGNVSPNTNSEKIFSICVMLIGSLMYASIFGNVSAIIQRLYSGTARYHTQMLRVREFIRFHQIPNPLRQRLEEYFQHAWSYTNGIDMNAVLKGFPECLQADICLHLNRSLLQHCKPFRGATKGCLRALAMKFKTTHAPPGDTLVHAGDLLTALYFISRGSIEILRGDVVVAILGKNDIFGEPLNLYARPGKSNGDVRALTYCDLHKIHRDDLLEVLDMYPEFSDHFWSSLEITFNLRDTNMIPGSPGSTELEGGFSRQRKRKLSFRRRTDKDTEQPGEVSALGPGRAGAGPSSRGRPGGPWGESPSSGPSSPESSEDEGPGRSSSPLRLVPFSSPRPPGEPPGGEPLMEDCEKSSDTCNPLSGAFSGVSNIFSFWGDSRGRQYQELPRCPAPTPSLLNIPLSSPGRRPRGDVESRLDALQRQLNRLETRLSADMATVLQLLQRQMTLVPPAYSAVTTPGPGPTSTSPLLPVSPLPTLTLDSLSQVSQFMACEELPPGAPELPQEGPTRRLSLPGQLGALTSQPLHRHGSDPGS

Going from `CCN1C(N(C)CCc2cccs2)=N[C@@H](c2ccccc2)C(C(=O)OC)=C1C` to `CCN1C(=O)N[C@@H](c2ccccc2)C(C(=O)OC)=C1C`, the “hERG current change (%, negative = inhibition) at 10uM” value rises from -53.8% to -1.67%.

Compared with `CCN1C(=O)N[C@@H](c2cccs2)C(C(=O)OC)=C1C`, `CCN1C(=NCCOC)N[C@@H](c2cccs2)C(C(=O)OC)=C1C` is lower in “hERG current change (%, negative = inhibition) at 10uM” value: 10.2% for the first, -5.96% for the second.

Compared with `C=CCN=C1N[C@@H](c2ccccc2)C(C(=O)OC)=C(C)N1CC`, `CC1Cc2nc(SCC(=O)NCc3ccco3)n(-c3ccccc3)c(=O)c2S1` (stereo not shown) is lower in “hERG current change (%, negative = inhibition) at 10uM” value: 1.27% for the first, -33.5% for the second.

First: CCOC(=O)C1=C(C)Nc2ccccc2N/C1=N\S(=O)(=O)c1ccc(Cl)cc1
Second: CCN(Cc1ccccc1)c1ccc(/C=N/NS(=O)(=O)c2cccc([N+](=O)[O-])c2)cc1
The “hERG current change (%, negative = inhibition) at 10uM” value of the first is lower: -7.32% for the first, 10.3% for the second.

Going from `COc1ccc(CNC(=O)CCCNS(=O)(=O)c2cccc3nonc23)cc1` to `COc1ccc(CNC(=O)[C@@H]2CC=C[C@@H]3CCN(Cc4ccc(Cl)c(Cl)c4)C(=O)[C@@H]32)cc1`, the “hERG current change (%, negative = inhibition) at 10uM” value falls from -1.27% to -8.85%.

First: CC(CC(=O)NC1CCCCC1)S(=O)(=O)c1ccc2c(c1)NC(=O)CO2 (stereo not shown)
Second: COc1ccc(Cl)cc1C(=O)Nc1ccc(CN2CCCCC2)cc1
The “hERG current change (%, negative = inhibition) at 10uM” value of the first is higher: 5.72% for the first, -52% for the second.

First: Cc1cc(C)nc(N(C#N)Cc2ccccc2Cl)n1
Second: Cc1cc(C)nc(N(C#N)Cc2ccccc2C)n1
The “hERG current change (%, negative = inhibition) at 10uM” value of the first is higher: 4.48% for the first, -51.4% for the second.

Going from `Cc1cc(C)nc(N(C#N)Cc2cccc3ccccc23)n1` to `CC(=O)Nc1cccc(-c2nnc3c4ccccc4c(C)nn23)c1`, the “hERG current change (%, negative = inhibition) at 10uM” value falls from 3.61% to -0.564%.

Compared with `CCC(=O)n1nc(-c2ccco2)nc1N`, `Cc1cccc(NC(=O)CSc2nc3ccccc3o2)c1` is lower in “hERG current change (%, negative = inhibition) at 10uM” value: 10.8% for the first, 3.5% for the second.

Going from `Cc1nn2c(-c3cccc(NC(=O)CSc4nc5ccccc5o4)c3)nnc2c2ccccc12` to `Cc1ccc(C(=O)Nc2cccc(C(F)(F)F)c2)cc1NC(=O)c1csc(-c2ccncc2)n1`, the “hERG current change (%, negative = inhibition) at 10uM” value rises from -70.8% to -62.5%.

First: CCS(=O)(=O)N1CCN(C(=O)c2cccc3ccccc23)CC1
Second: COc1ccccc1C(=O)Nc1ccc(CN2CCCCC2)cc1
The “hERG current change (%, negative = inhibition) at 10uM” value of the first is higher: 12.8% for the first, -28.4% for the second.

Going from `COc1cccc(CCN2C(=O)C(=O)N([C@@H](CNCc3ccccc3)Cc3ccccc3F)C[C@@H]2C(C)(C)C)c1` to `COc1ccc(CNC[C@@H](CCCCN(C)Cc2ccc(OC)cc2)N2C[C@H](c3ccccc3)N(CCc3ccc(Cl)c(Cl)c3)C(=O)C2=O)cc1`, the “hERG current change (%, negative = inhibition) at 10uM” value falls from -48.5% to -80.3%.

Compared with `Nn1cnc2cc3ccccc3cc2c1=O`, `CC(C)N1C(=O)C2ON(c3ccccc3)C(c3cccs3)C2C1=O` (stereo not shown) is lower in “hERG current change (%, negative = inhibition) at 10uM” value: 8.16% for the first, -16.6% for the second.

First: Cn1c(=O)c2cn(-c3ccc4c(c3)OCCO4)cc2n(C)c1=O
Second: Cc1cc(=O)oc2c(C)c(OCC(=O)N(C)C)ccc12
The “hERG current change (%, negative = inhibition) at 10uM” value of the first is higher: 11.3% for the first, 9.8% for the second.

Going from `Cc1cccc(C)c1NC(=O)C1(N(Cc2ccco2)C(=O)c2ccccn2)CCCC1` to `COc1c(C)cccc1C(=O)Nc1ccc(CN2CCCCC2)cc1`, the “hERG current change (%, negative = inhibition) at 10uM” value falls from 5.95% to -30.7%.

Going from `COc1c(Cl)cc(Cl)cc1C(=O)Nc1ccc(CN2CCCCC2)cc1` to `COc1c(Cl)cc(Cl)cc1C(=O)Nc1ccc(CN2CCOCC2)cc1`, the “hERG current change (%, negative = inhibition) at 10uM” value rises from -65.1% to 8.37%.

First: COc1cccc(OC)c1C(=O)Nc1ccc(CN2CCCCC2)cc1
Second: CCN1CCN(Cc2ccc(NC(=O)c3ccc(C)c(NC(=O)c4csc(-c5ccncc5)n4)c3)cc2C(F)(F)F)CC1
The “hERG current change (%, negative = inhibition) at 10uM” value of the first is higher: 10.6% for the first, 7.22% for the second.

First: Cc1ccc(N2C(S)=C(C#N)C(=O)NC2c2cccs2)cc1 (stereo not shown)
Second: CCOC(=O)C(CC)(CCC(=O)O)c1csc(Nc2ccc(C)cc2)n1 (stereo not shown)
The “hERG current change (%, negative = inhibition) at 10uM” value of the first is lower: 15.2% for the first, 16.5% for the second.

Compared with `c1ccc(CN(Cc2ccccc2)c2ncnc3c2nnn3Cc2ccccc2)cc1`, `O=C(Nc1ccc(C(F)(F)F)cc1)c1csc(-c2ccncc2)n1` is lower in “hERG current change (%, negative = inhibition) at 10uM” value: 7.63% for the first, -25.4% for the second.

Going from `COc1cc(NC(=O)c2csc(-c3ccncc3)n2)cc(C(=O)Nc2cccc(C(F)(F)F)c2)c1` to `O=C(Nc1cccc(C(F)(F)F)c1)c1csc(-c2ccncc2)n1`, the “hERG current change (%, negative = inhibition) at 10uM” value falls from -48.7% to -68.6%.

Compared with `NNC(=O)c1csc(-c2cccc(C(F)(F)F)c2)n1`, `COc1ccc(C(C)=O)cc1COC(=O)c1ccc(N)c([N+](=O)[O-])c1` is higher in “hERG current change (%, negative = inhibition) at 10uM” value: -30% for the first, 35.1% for the second.

For `O=C(c1ccc(F)cc1)N1C2CCC1CC(O)(c1ccc(F)cc1)C2` (stereo not shown), the “hERG current change (%, negative = inhibition) at 10uM” value was -20.6%.
